Results reported in PubChem BioAssay AID493025 (Johns Hopkins Ion Channel Center, 2011).
Among all 1,000 compounds or so, about 570 (57%) were called active. The set was probably picked from earlier hits. This is one part of a sample in which actives are shown more often than they occur. No rule for the calls is given here.

Target: Potassium voltage-gated channel subfamily KQT member 2 (Rattus norvegicus) (UniProt O88943)
Test: blockers of KCNQ2 thallium flux – cell-based, confirmation (AID 493025);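 also: 0% = vehicle wells and values are ratio percent relative to vehicle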
Details: KCNQ2-expressing cells, at 10 µM, active compounds read low

Sequence of Potassium voltage-gated channel subfamily KQT member 2 (Rattus norvegicus) (O88943 whole entry, looked up): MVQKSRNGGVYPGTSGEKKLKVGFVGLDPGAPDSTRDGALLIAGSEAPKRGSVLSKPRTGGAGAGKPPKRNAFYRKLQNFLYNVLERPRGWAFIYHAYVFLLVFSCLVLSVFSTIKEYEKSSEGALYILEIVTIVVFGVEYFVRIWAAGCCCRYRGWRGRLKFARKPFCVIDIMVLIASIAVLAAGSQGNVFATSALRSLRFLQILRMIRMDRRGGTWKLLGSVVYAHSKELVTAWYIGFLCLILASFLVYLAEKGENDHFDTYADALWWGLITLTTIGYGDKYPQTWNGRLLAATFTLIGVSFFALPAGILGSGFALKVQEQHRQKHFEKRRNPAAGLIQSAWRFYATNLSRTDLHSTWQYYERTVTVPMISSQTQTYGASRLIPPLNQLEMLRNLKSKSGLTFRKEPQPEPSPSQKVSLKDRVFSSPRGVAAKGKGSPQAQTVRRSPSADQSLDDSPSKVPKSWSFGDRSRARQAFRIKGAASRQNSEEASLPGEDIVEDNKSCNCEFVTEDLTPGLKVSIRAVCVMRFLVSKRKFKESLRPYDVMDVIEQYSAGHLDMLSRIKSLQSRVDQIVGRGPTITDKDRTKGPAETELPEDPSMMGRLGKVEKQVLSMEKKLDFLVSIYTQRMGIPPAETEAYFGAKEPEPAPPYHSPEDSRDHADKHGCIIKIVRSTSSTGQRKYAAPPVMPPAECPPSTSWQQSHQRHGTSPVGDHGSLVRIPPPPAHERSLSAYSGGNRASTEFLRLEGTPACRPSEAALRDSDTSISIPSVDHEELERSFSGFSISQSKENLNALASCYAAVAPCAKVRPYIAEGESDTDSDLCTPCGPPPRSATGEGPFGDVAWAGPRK

Compound	activity change, negative = inhibition
O=C(NC(c1ccc(Cl)cc1)P(=O)(Oc1ccccc1)Oc1ccccc1)OCc1ccccc1 (configuration not stated)	-23% (active)
CN(C)CC1Oc2ccccc2OC1(O)c1ccccc1 (configuration not stated)	-32% (active)
